Data: PubChem BioAssay (EPA / NIEHS)
Inconclusive results are not listed. The source made the active and inactive calls. How the source made its calls, unless noted: active means hit-call score of the fitted dose curve at least 0.9, where 1 is the maximum; inactive means score below 0.9.

Assays:
[1] = CCTE_Shafer_MEA_acute_spike_number: CCTE's Neural Acute Assay for Total Number of Spikes, Shafer Lab (AID 2284008)
How it was run: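 Rat primary cortical neurons on 48-well MEA plates, DIV 13 or 15, at 37 C. 40 min baseline then 40 min with compound (0.03-40 uM); spikes detected at 8x rms noise, expressed as percent change from baseline.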

[2] = CCTE_Shafer_MEA_acute_firing_rate_mean: CCTE's Neural Acute Assay for Mean Firing Rate, Shafer Lab (AID 2284009);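 further: analyzed for loss of signal so actives lower firing rate relative to DMSO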
How it was run: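 Percent change in well-mean firing rate was derived from extracellular spikes detected at 8x rms noise (300-5000 Hz band-pass) before and after a 40-min compound exposure. Cultures were primary rat cortical neurons, tested at 0.03-40 uM.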

[3] = CCTE_Harrill_HTTr_Viability_MCF7: CCTE's 6-hour Cell Viability Assessment for the High-Throughput Transcriptomics (HTTr) Platform, in MCF-7 cells cultured in DMEM + 10% fetal bovine serum, Harrill Lab (AID 2284010)
How it was run: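 MCF-7 cells in DMEM + 10% FBS, 384-well, exposed 6 h to an eight-point dilution series. Membrane integrity scored by high-content imaging of propidium iodide exclusion; bidirectional fit versus DMSO.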

[4] = CCTE_Harrill_HTTr_CellCount_MCF7: CCTE's Cell Proliferation Assessment for the High-Throughput Transcriptomics (HTTr) Platform, Harrill Lab (AID 2284012; active means hit-call score of the fitted dose curve at least 0.9, where 1 is the maximum;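 further: cells exposed to compound for six hours; intended direction is loss of nuclei count meaning fewer cells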)
How it was run: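 MCF7 cells exposed 6 hours to an eight-point dilution series; Hoechst-stained nuclei counted by high-content imaging. Bidirectional curve fitting against DMSO baseline.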

[5] = CCTE_Shafer_MEA_acute_burst_number: CCTE's Neural Acute Assay for Single-Electrode Bursts, Shafer Lab (AID 2284013)
How it was run: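 Spontaneous network activity of primary rat cortical neurons was recorded extracellularly on microelectrode arrays at 37 C, with 40-min periods before and during exposure to 0.03-40 uM compound on DIV 13 or 15.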

[6] = CCTE_Shafer_MEA_acute_burst_duration_mean: CCTE's Neural Acute Assay for Mean Burst Duration, Shafer Lab (AID 2284014);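 further: hits are decreases in mean burst duration relative to DMSO controls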
How it was run: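 Read-out is the per-well percent change in mean burst duration (first to last spike within a single-electrode burst) between 40-min recordings before and after compound. Cultures were primary rat cortical neurons on MEAs, dosed at 0.03-40 uM on DIV 13 or 15.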

[7] = CCTE_Shafer_MEA_acute_per_burst_spike_number_mean: CCTE's Neural Acute Assay for Average Number of Spikes Per Burst, Shafer Lab (AID 2284015);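 further: hits are decreases in mean spikes per burst versus baseline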
How it was run: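 Rat primary cortical neurons on 48-well MEAs (DIV 13 or 15) were treated with 0.03-40 uM compound at 37 C. Mean spikes per burst over 40 min were recorded before and after exposure and expressed as percent change from baseline, relative to DMSO.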

[8] = CCTE_Shafer_MEA_acute_interburst_interval_mean: CCTE's Neural Acute Assay for Mean Interburst Interval, Shafer Lab (AID 2284016);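 further: percent change of mean interburst interval versus each well's own pre-dose baseline; curves fitted for decrease in interburst interval relative to DMSO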
How it was run: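 Rat primary cortical neurons on 48-well MEAs at DIV 13 or 15 were exposed acutely to 0.03-40 uM. Spikes detected at 8x rms noise, 37 C. Mean interburst interval from 40 min recordings expressed as percent change from 40 min pre-treatment baseline.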

[9] = CCTE_Shafer_MEA_acute_burst_percentage_mean: CCTE's Neural Acute Assay for Percentage of Spikes in a Burst, Shafer Lab (AID 2284017)
How it was run: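 Primary rat cortical neurons on 48-well MEA plates, treated on DIV 13 or 15 at 0.03-40 uM. Spikes detected at 8x rms noise at 37C; percent change from 40-min baseline to 40-min post-dose recording, fitted versus DMSO.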

[10] = CCTE_Shafer_MEA_acute_burst_percentage_std: CCTE's Neural Acute Assay for Standard Deviation of Burst Percentage, Shafer Lab (AID 2284018);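 further: fitted in the negative direction so actives lower burst percentage SD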
How it was run: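 Value is percent change from baseline in the across-electrode SD of spikes-in-bursts percentage, wells with >/= 10 active electrodes. Acute 40-min exposure to 0.03-40 uM on DIV 13 or 15 rat cortical cultures, recorded at 37 C after 40-min baseline.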

[11] = CCTE_Shafer_MEA_acute_per_network_burst_spike_number_mean: CCTE's Neural Acute Assay for Average Number of Spikes in a Network Burst, Shafer Lab (AID 2284019);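 further: curve fitted for loss of signal so actives reduce spikes per network burst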
How it was run: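 Read-out is mean spike count per network burst, taken as percent change between a 40-min pre-exposure and a 40-min post-exposure recording per well. Rat primary cortical neurons on MEAs at 37 C, DIV 13 or 15; compounds at 0.03-40 uM.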

[12] = CCTE_Shafer_MEA_acute_per_network_burst_spike_number_std: CCTE's Neural Acute Assay for Standard Deviation of Number of Spikes in a Network Burst, Shafer Lab (AID 2284020);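 further: fitted for decrease in spike-number SD versus DMSO so actives lower it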
How it was run: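 Spontaneous network activity of primary rat cortical neurons is recorded extracellularly before and after a 40-min compound exposure (0.03-40 uM) at 37 C. The endpoint is the well's percent change in burst spike-number SD.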

[13] = CCTE_Shafer_MEA_acute_per_network_burst_electrodes_number_mean: CCTE's Neural Acute Assay for Mean Number of Electrodes in a Network Burst, Shafer Lab (AID 2284021);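 further: curves fitted for decreases only so hits reduce electrodes per burst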
How it was run: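 Rat primary cortical neurons on 48-well MEAs, DIV 13 or 15, were treated at 0.03-40 uM. Spikes were detected at 8x rms noise and recorded at 37 C. The mean electrodes per network burst in a 40 min exposure recording was expressed as percent change from a 40 min baseline.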

[14] = CCTE_Shafer_MEA_acute_network_burst_percentage: CCTE's Neural Acute Assay for Percentage of Network Bursts, Shafer Lab (AID 2284022);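 further: curves fitted for loss so actives lower network burst percentage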
How it was run: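 Rat primary cortical neuron networks on 48-well MEA plates, DIV 13 or 15, treated acutely with compound (0.03-40 uM, at least three wells). Percent of spikes within network bursts compared between 40-min recordings before and during exposure at 37 C, expressed as percent change.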

[15] = CCTE_Shafer_MEA_acute_cross_correlation_area: CCTE's Neural Acute Assay for Area of Cross Correlation, Shafer Lab (AID 2284024);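 further: curves fitted for loss of cross-correlation area so actives lower synchrony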
How it was run: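 Rat primary cortical neurons on 48-well MEA, DIV 13 or 15; compounds 0.03-40 uM. Baseline and post-exposure 40 min recordings at 37 C; percent change in area under pooled inter-electrode cross-correlation near zero lag, relative to DMSO.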

[16] = CCTE_Shafer_MEA_acute_cross_correlation_HWHM: CCTE's Neural Acute Assay for Cross Correlation at Half Width at Half Maximum, Shafer Lab (AID 2284026);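 further: percent change per well from pre-dose baseline in spike cross-correlogram half width; hits are a decrease in cross-correlogram half width relative to DMSO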
How it was run: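 Rat primary cortical neurons on 48-well MEA plates; 40-min baseline and 40-min post-exposure recordings at 37 C on DIV 13 or 15, compounds 0.03-40 uM. Spikes detected at 8x rms noise; percent change in cross-correlogram HWHM per well vs baseline.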

[17] = CCTE_Shafer_MEA_acute_synchrony_index: CCTE's Neural Acute Assay for Synchrony, Shafer Lab (AID 2284027);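 further: network synchrony index of spontaneous spiking in primary rat cortical neurons on MEAs; fitted for loss of signal so actives lower synchrony relative to DMSO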
How it was run: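 Primary rat cortical neurons on 48-well MEAs, dosed at 0.03–40 uM on DIV 13 or 15. Spikes are recorded for 40 min at 37C before and after exposure, and synchrony index (0–1) is expressed as percent change from baseline per well.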

[18] = CCTE_Shafer_MEA_dev_firing_rate_mean: CCTE's Neural Network Formation Assay for Mean Firing Rate, Shafer Lab (AID 2284031)
How it was run: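 Primary rat cortical neurons on 48-well MEA plates, exposed from plating day 0 with dosing renewed on DIV 5 and 9. Mean well firing rate over active electrodes, recorded days 5, 7, 9, 12, summarised as trapezoidal AUC.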

[19] = CCTE_Shafer_MEA_dev_per_burst_spike_percent: CCTE's Neural Network Formation Assay for Percent of Spikes in a Burst, Shafer Lab (AID 2284032);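 further: fitted as a decrease in burst spike percentage below DMSO baseline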
How it was run: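 Rat primary cortical neurons on 16-electrode MEA wells, dosed from plating day 0 for 12 days with renewal on DIV 5 and 9; spikes-in-bursts percentage averaged over bursting electrodes, collapsed as AUC across days 5, 7, 9, 12; loss direction versus DMSO.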

[20] = CCTE_Shafer_MEA_dev_active_electrodes_number: CCTE's Neural Network Formation Assay for Number of Active Electrodes, Shafer Lab (AID 2284040; active means hit-call score of the fitted dose curve at least 0.9, where 1 is the maximum;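 further: potency for loss of active electrodes versus DMSO so lower counts are hits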)
How it was run: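 Primary rat cortical neurons on 16-electrode MEA wells, exposed from day 0 through day 12 with compound renewed at DIV 5 and 9 feeds. Active electrodes (mean firing ≥5 spikes/min) counted at DIV 5, 7, 9, 12; trapezoidal AUC across days, loss-of-signal versus DMSO.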

[21] = CCTE_Shafer_MEA_dev_burst_rate: CCTE's Neural Network Formation Assay for Burst Rate, Shafer Lab (AID 2284042)
How it was run: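 Primary rat cortical neurons on PEI-coated 48-well MEA plates (laminin added with cells at plating) (16 electrodes/well), exposed from plating to day 12, dosing renewed at DIV 5 and 9. Burst rate averaged over active electrodes, recorded DIV 5, 7, 9, 12, summarized as AUC; loss versus DMSO.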

[22] = CCTE_Shafer_MEA_dev_bursting_electrodes_number: CCTE's Neural Network Formation Assay for Number of Bursting Electrodes, Shafer Lab (AID 2284043; active means hit-call score of the fitted dose curve at least 0.9, where 1 is the maximum;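 further: potency is for loss of bursting electrodes relative to DMSO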)
How it was run: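 Read-out is the per-well number of electrodes bursting at least once every 2 minutes, recorded on days 5, 7, 9 and 12 and collapsed by trapezoidal area under the curve. Cultures were primary rat cortical neurons on MEA plates, treated continuously from plating.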

[23] = CCTE_Shafer_MEA_dev_per_burst_interspike_interval: CCTE's Neural Network Formation Assay for Burst Interspike Interval, Shafer Lab (AID 2284044);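 further: mean spike spacing inside bursts as AUC over recordings on days 5 7 9 12; potency for a decrease of within-burst interspike interval below DMSO level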
How it was run: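 Primary rat cortical neurons on 48-well MEA plates, exposed from day 0 through day 12, treatment renewed at DIV 5 and 9. Within-burst interspike interval recorded days 5, 7, 9, 12, well-averaged, summarised as AUC; negative fit versus DMSO.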

[24] = CCTE_Shafer_MEA_dev_burst_duration_mean: CCTE's Neural Network Formation Assay for Mean Burst Duration, Shafer Lab (AID 2284045)
How it was run: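 Read-out: average first-to-last-spike interval within single-electrode bursts, averaged over bursting electrodes per well, then summarised as area under the curve across days 5, 7, 9 and 12. Developing rat cortical networks were exposed from day 0.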

[25] = CCTE_Shafer_MEA_dev_interburst_interval_mean: CCTE's Neural Network Formation Assay for Mean Interburst Interval, Shafer Lab (AID 2284046);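 further: well-mean interburst interval of bursting electrodes as AUC over four recording days; curve fitted for decrease in interburst interval relative to DMSO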
How it was run: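 Recordings on days 5, 7, 9 and 12 give well-mean interburst interval across actively bursting electrodes, summarized as area under the curve. Cultures: rat cortical neurons, continuous exposure from day 0, compound renewed at feeds; decrease analyzed versus DMSO.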

[26] = CCTE_Shafer_MEA_dev_inter_network_spike_interval_mean: CCTE's Neural Network Formation Assay for Mean Inter-network Spike Interval, Shafer Lab (AID 2284047)
How it was run: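 Primary rat cortical neurons on 16-electrode MEA wells, exposed from plating day 0 through DIV 12, compound renewed at DIV 5 and 9 media changes. Mean interval between network-spike peaks recorded DIV 5, 7, 9, 12; collapsed as trapezoidal AUC, fitted downward versus DMSO.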

[27] = CCTE_Shafer_MEA_dev_network_spike_number: CCTE's Neural Network Formation Assay for Number of Network Spikes, Shafer Lab (AID 2284048);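 further: synchronized bursts across electrodes counted on days 5 7 9 12 and integrated as AUC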
How it was run: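 Developing networks of primary rat cortical neurons are treated over 12 days starting at plating, with media and compound fully replaced on DIV 5 and 9. Network spike counts from four recording days are integrated as trapezoidal AUC.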

[28] = CCTE_Shafer_MEA_dev_network_spike_peak: CCTE's Neural Network Formation Assay for Mean Number of Electrodes in Network Spike, Shafer Lab (AID 2284049);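 further: fitted for loss of signal meaning fewer electrodes in network spikes than DMSO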
How it was run: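 Rat cortical primary culture, 1.5 x 10^5 cells/well, 48-well MEA (16 electrodes/well). Dosing day 0 through DIV 12, full media/compound exchange DIV 5, 9. AxIS adaptive spike detection; AUC over days 5/7/9/12; loss-of-signal vs DMSO.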

[29] = CCTE_Shafer_MEA_dev_spike_duration_mean: CCTE's Neural Network Formation Assay for Mean Spike Duration, Shafer Lab (AID 2284051);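 further: mean network spike duration pooled as area under curve over DIV 5 to 12 recordings; potency for a decrease in mean network spike duration versus DMSO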
How it was run: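 Primary rat cortical neurons on 16-electrode MEA wells (PEI-coated, laminin in plating drop), exposed from plating through DIV 12 with compound renewed at DIV 5 and 9. Mean network-spike duration recorded DIV 5, 7, 9, 12; trapezoidal AUC across days, DMSO baseline.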

[30] = CCTE_Shafer_MEA_dev_network_spike_duration_std: CCTE's Neural Network Formation Assay for Standard Deviation of Network Spike Duration, Shafer Lab (AID 2284052);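 further: area under curve of spike duration SD across recording days 5 to 12; hits are decreases in network spike duration SD versus DMSO vehicle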
How it was run: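 Primary rat cortical neurons on PEI-coated 16-electrode MEA wells, exposed from plating day 0 through day 12 with compound renewed at DIV 5 and 9. Network spike duration SD recorded on days 5, 7, 9, 12, collapsed as trapezoidal AUC; loss-of-signal fit versus DMSO.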

Measured: AC50

O=C1CC2(CCCC2)CC(=O)N1CCCCN1CCN(c2ncccn2)CC1
active: [11] 1.01 µM | [13] 2.98 µM | [19] 15 µM | [20] 9.97 µM | [22] 15 µM | [23] 2.98 µM | [28] 15 µM | [29] 15 µM
inactive: all other assays above
